According to PubChem BioAssay AID1159580 (chemical genetic matrix, 2015):
Values joined by “and” are separate entries in the source; they are usually repeats but may differ in a detail not shown here. Equal values may be shown once. Hit rate of the full screen: of about 5,500 compounds, about 2,000 (36%) were called active. About 18% were inconclusive and are not listed. No stated cut-off is given here; in the data, active means normalized growth mostly below about 0.91 (no sharp cut-off); inconclusive means no clear call, values can overlap the other calls; inactive means mostly above about 0.92. This is one part of the list.

Assay: chemical genetic growth profiling, strain panel (AID 1159580);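 further: tested at 20 µM; growth read once vehicle control cultures reached saturation at 30 °C; 1 = growth at the plate median or of vehicle wells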
Settings: S. cerevisiae deletion strains, growth OD

Measured: normalized growth

CCc1ccc2c(O)c3c(cc2c1C(=O)OC)C(=O)c1c(O)ccc(O)c1C3=O
inactive: locus YAL013W, strain DEP1, stronger effect = lower value 0.989 | locus YAL021C, strain ccr4, stronger effect = lower value 0.963 | locus YAL026C, strain drs2, stronger effect = lower value 0.915 | locus YAL030W, strain snc1, stronger effect = lower value 0.992 | locus YBL061C, strain skt5, stronger effect = lower value 0.975 | locus YBR009C, strain hhf1, stronger effect = lower value 0.981 | locus YBR021W, strain FUR4, stronger effect = lower value 1.02 | locus YBR023C, strain chs3, stronger effect = lower value 0.975 | locus YBR171W, strain sec66, stronger effect = lower value 0.97 | locus YBR229C, strain ROT2, stronger effect = lower value 0.956 | locus YBR231C, strain swc5, stronger effect = lower value 0.997 | locus YBR279W, strain paf1, stronger effect = lower value 0.99 | locus YCL011C, strain gbp2, stronger effect = lower value 0.984 | locus YCL016C, strain dcc1, stronger effect = lower value 0.988 | locus YCL029C, strain bik1, stronger effect = lower value 0.975 | locus YCL069W, strain vba3, stronger effect = lower value 0.981 | locus YCR088W, strain abp1, stronger effect = lower value 0.981 | locus YDL005C, strain med2, stronger effect = lower value 0.997 | locus YDL035C, strain GPR1, stronger effect = lower value 0.984 | locus YDL040C, strain nat1, stronger effect = lower value 1 | locus YDL074C, strain BRE1, stronger effect = lower value 1.03 | locus YDL101C, strain DUN1, stronger effect = lower value 0.978 | locus YDL134C, strain PPH21, stronger effect = lower value 0.964 | locus YDL185W, strain tfp1, stronger effect = lower value 0.978 | locus YDL192W, strain arf1, stronger effect = lower value 0.958 | locus YDR001C, strain nth1, stronger effect = lower value 0.972 | locus YDR069C, strain doa4, stronger effect = lower value 0.909 | locus YDR101C, strain arx1, stronger effect = lower value 1.02 | locus YDR137W, strain rgp1, stronger effect = lower value 0.91 | locus YDR159W, strain sac3, stronger effect = lower value 0.944 | locus YDR162C, strain NBP2, stronger effect = lower value 0.935 | locus YDR195W, strain ref2 0.962 | locus YDR297W, strain sur2, stronger effect = lower value 0.98 | locus YDR318W, strain mcm21, stronger effect = lower value 0.951 | locus YDR334W, strain swr1, stronger effect = lower value 0.923 | locus YDR335W, strain msn5, stronger effect = lower value 0.971 | locus YDR388W, stronger effect = lower value 0.978 | locus YDR392W, strain spt3, stronger effect = lower value 0.926 | locus YDR502C, strain sam2, stronger effect = lower value 0.974 | locus YEL003W, strain gim4, stronger effect = lower value 0.996 | locus YEL037C, strain rad23, stronger effect = lower value 0.977 | locus YEL061C, strain CIN8 (second series), stronger effect = lower value 0.97 | locus YEL061C, strain CIN8, stronger effect = lower value 0.978 | locus YER015W, strain faa2, stronger effect = lower value 0.974 | locus YER016W, strain bim1, stronger effect = lower value 0.986 | locus YER110C, stronger effect = lower value 0.979 | locus YER111C, strain swi4, stronger effect = lower value 0.927 | locus YER155C, strain BEM2 (second series), stronger effect = lower value 0.909 | locus YER155C, strain BEM2, stronger effect = lower value 1 | locus YER167W, strain BCK2, stronger effect = lower value 0.987 | locus YGL078C, strain dbp3, stronger effect = lower value 1.01 | locus YGL086W, strain mad1, stronger effect = lower value 0.987 | locus YGL167C, strain pmr1, stronger effect = lower value 0.979 | locus YGL173C, strain kem1, stronger effect = lower value 0.972 | locus YGL227W, strain vid30, stronger effect = lower value 1 | locus YGL240W, strain doc1, stronger effect = lower value 0.978 | locus YGL248W, strain PDE1, stronger effect = lower value 0.955 | locus YGL253W, strain hxk2, stronger effect = lower value 0.982 | locus YGR135W, strain pre9, stronger effect = lower value 0.94 | locus YGR252W, strain gcn5, stronger effect = lower value 0.977 | locus YHR013C, strain ard1, stronger effect = lower value 0.996 | locus YHR027C, strain rpn1, stronger effect = lower value 0.994 | locus YHR030C, strain SLT2, stronger effect = lower value 0.986 and 0.951 | locus YHR079C, strain IRE1 (second series), stronger effect = lower value 0.997 | locus YHR079C, strain IRE1, stronger effect = lower value 0.954 | locus YHR094C, strain hxt1, stronger effect = lower value 0.978 | locus YHR129C, strain ARP1, stronger effect = lower value 0.978 | locus YHR142W, strain chs7, stronger effect = lower value 0.879 | locus YHR200W, strain rpn10, stronger effect = lower value 0.963 | locus YIL066C, strain RNR3, stronger effect = lower value 0.966 | locus YIL073C, strain SPO22, stronger effect = lower value 1.03 | locus YIL125W, strain kgd1, stronger effect = lower value 0.989 | locus YIR030C, strain dcg1, stronger effect = lower value 0.998 | locus YJL092W, strain hpr5, stronger effect = lower value 0.976 | locus YJL095W, strain BCK1 (second series), stronger effect = lower value 0.973 | locus YJL095W, strain BCK1, stronger effect = lower value 0.928 and 0.964 | locus YJL115W, strain asf1, stronger effect = lower value 0.966 | locus YJL129C, strain trk1, stronger effect = lower value 0.986 | locus YJL134W, strain LCB3, stronger effect = lower value 0.99 | locus YJL154C, strain vps35, stronger effect = lower value 0.987 | locus YJL164C, strain tpk1, stronger effect = lower value 0.968 | locus YJL166W, strain qcr8, stronger effect = lower value 0.961 | locus YJL168C, strain set2, stronger effect = lower value 0.982 | locus YJL187C, strain SWE1 (second series), stronger effect = lower value 0.959 | locus YJL187C, strain SWE1, stronger effect = lower value 0.98 | locus YJR043C, strain POL32, stronger effect = lower value 0.979
active: locus YFR010W, strain ubp6, stronger effect = lower value 0.874
